Reference: PubChem BioAssay AID651812 (National Center for Advancing Translational Sciences (NCATS), 2012)
Hit rate of the full screen: of about 2,100 compounds, about 650 (31%) were called active. Not shown: some 16% with an inconclusive outcome. The list shows a part of the results. A number with no mark means an inactive call. Calls come from the whole dose curve; as a rule, active = well fitted inhibition curve with a large enough effect; inconclusive = small, poorly fitted or top-dose-only effect; inactive = flat fitted curve, though single readings scatter.

test: qHTS for inhibitors of Vif-A3G interactions: Cherry picks; conditions: HeLa A3G-eYFP + Vif (tagged APOBEC3G with the HIV-1 protein that degrades it), 24 h; Potency: eYFP fluorescence increase; series mostly up to 36.9 µM; activity, negative = fluorescence increase: at the top concentration; note: nearly all actives have a fitted effect of over 80% in size; for activity, negative = fluorescence increase: % of control where 0% means no effect
Outline: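 HeLa cells stably expressing A3G-eYFP and Vif, cultured overnight then exposed to compounds at several concentrations for 24 hours at 37 C, 5% CO2; cellular yellow fluorescence (488 nm ex, 500-530 nm em) imaged on Acumen, MG132 positive control.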
Potency is the fitted concentration of half-maximal effect.

Row | SMILES | Potency | activity, negative = fluorescence increase
1 | CN(C)c1ccc(/C=C/c2ccnc3cc(Cl)ccc23)cc1 | 13 µM (active) | 
2 | COc1ccc(-c2nnc(SCC(=O)NCc3ccccc3)nc2-c2ccc(OC)c(OC)c2)cc1OC |  | -10.7% [at 46.1 µM]
3 | CCCOc1ccc(C(=O)Nc2cccc(NC(=O)c3ccc(Cl)cc3Cl)c2)cc1 | 10.3 µM (active) | 
4 | CSc1nsc(/C=C/Nc2ccc(F)cc2)c1C#N |  | 4.62% [at 46.1 µM]
5 | CCCN(C(=O)CSc1n[nH]c(-c2ccc(OC)cc2)n1)c1c(N)n(Cc2ccccc2)c(=O)[nH]c1=O |  | -14.5% [at 46.1 µM]
6 | N=c1n(CC(=O)c2ccc([N+](=O)[O-])cc2)c2ccccc2n1Cc1ccccc1 | 18.4 µM (active) | 
7 | Cc1ccc2nc(/C(C#N)=C\c3ccc([N+](=O)[O-])o3)[nH]c2c1 | 3.26 µM (active) | 
8 | COc1cc(OC)cc(C(=O)Nc2ccc(N3CCN(C(=O)c4cccs4)CC3)cc2)c1 |  | -1.42%
9 | CCCCN(CCCC)S(=O)(=O)c1ccc(C(=O)Nc2sc3c(c2C(N)=O)CCN(CC)C3)cc1 | 29.1 µM (active) | 
10 | O=C(CSc1nc2ccc(Nc3nc(N4CCOCC4)nc(N4CCOCC4)n3)cc2s1)Nc1ccccc1F | 5.8 µM (active) | 
11 | COc1ccc2o/c(=N/NC(=O)c3cccs3)c(C(N)=O)cc2c1 | 14 µM (active) | 
12 | O=C(Nc1cc(Cl)ccc1-n1cncn1)c1ccc([N+](=O)[O-])s1 | 15.8 µM (active) | 
13 | O=C1c2ccccc2C(=O)c2c(/C=C/N3CCCCC3)ccnc21 | 18.4 µM (active) | 
14 | CCn1c(=O)c2cc(C(=O)NCCCOC)sc2c2ccccc21 |  | -7.54%
15 | CCn1c(SCC(=O)Nc2cccc(O)c2)nc2c1c(=O)n(C)c(=O)n2C |  | 2.18% [at 46.1 µM]
16 | CCOC(=O)c1cc(-c2ccccc2)sc1NC(=S)Nc1cc(C)ccn1 | 10.3 µM (active) | 
17 | CCc1ccc(NC(=O)/C(C#N)=C/c2cc3ccc(C)cc3nc2N2CCOCC2)cc1 | 14.6 µM (active) | 
18 | O=S(=O)([N-]c1nc2ccccc2nc1-[n+]1ccc(-c2ccncc2)cc1)c1ccccc1 |  | -2.95% [at 46.1 µM]
19 | N#Cc1c(-c2ccccc2)c(-c2ccccc2)nn(CC(=O)NNC(=O)Nc2ccccc2)c1=O |  | 0.182%
20 | C[C@@H]1O[C@@H](O[C@@H]2C(=O)c3c(O)cc(O)cc3O[C@H]2c2ccc(O)c(O)c2)[C@H](O)[C@H](O)[C@H]1O |  | -4.71%
21 | Cc1cc(C)nc(NC(=S)Nc2cccc(Cl)c2Cl)c1 |  | -1.92% [at 46.1 µM]
22 | COc1ccccc1N1C(=O)c2cccc3c(C(=O)O)ccc(c23)C1=O |  | -8.99%
23 | COc1ccc2nc(N3C(=O)/C(=C/c4ccccc4)NC3=S)sc2c1 | 3.66 µM (active) | 
24 | COc1ccc(C(=O)Nc2cc(C(C)=O)c(/C=C/N(C)C)oc2=O)cc1 | 15.8 µM (active) | 
25 | Cc1[nH]c2ccccc2c1/C=C/c1ccnc2ccccc12 |  | -21.3% [at 46.1 µM]

Row | SMILES | Potency | activity, negative = fluorescence increase
26 | N#CC1CC(c2ccccc2)Nc2cc(Cl)ccc2N1 (stereo not given) |  | 1.23%
27 | CN(C)c1ccc(/C=C/c2ccnc3c(Cl)cccc23)cc1 | 23.1 µM (active) | 
28 | CCCn1nc(C(=O)N2CC(=O)Nc3ccccc32)c2ccccc2c1=O |  | -5.96%
29 | CC(C)(C)c1ccc(Oc2ccc(NC(=O)c3ccccc3C(=O)O)cn2)cc1 |  | -6.2%
30 | Cc1cc(C)cc(Oc2nc(C(F)(F)F)nc3ccccc23)c1 |  | -7.3%
31 | COc1cc(/C=N/Nc2ccc(Cl)nn2)cc(OC)c1O |  | -0.889%
32 | C=CCSc1nnc(C)c(/C=C/Nc2ccc(Cl)cc2)n1 | 20.6 µM (active) | 
33 | O=C(NC1C/C(=N/O)c2cc3c(cc21)OCO3)C(F)(F)F (stereo not given) |  | 0.0478% [at 46.1 µM]
34 | c1ccc(Nc2nc(-c3ccccn3)cs2)cc1 |  | -20.4% [at 46.1 µM]
35 | COc1ccc(NC(=O)N(Cc2cc3ccc(OC)cc3[nH]c2=O)CC2CCCO2)cc1 (stereo not given) |  | -0.563%
36 | O=C(NCCc1ccccc1Cl)c1ccc(Cn2c(=O)c3cccn3c3cccnc32)cc1 | 18.4 µM (active) | 
37 | Cc1ccc(-c2cc(C(=O)N/N=C/c3c[nH]c4ccccc34)[nH]n2)cc1 |  | -6.62%
38 | O=C(NCc1cccs1)C1CCN(c2ccc(S(=O)(=O)N3CCOCC3)cc2Cl)CC1 |  | -2.2%
39 | CC(=O)Nc1ccc(CC(=O)NCCC(c2ccccc2)c2ccccc2)cc1 |  | -6.14%
40 | Cc1ccc(C(=O)O)cc1Nc1nc2ccccc2n2nnnc12 |  | -17.3% [at 46.1 µM]
41 | C(=C\c1c[nH]c2ccccc12)/c1ccc2ccccc2n1 | 18.4 µM (active) | 
42 | COc1ccc(C(C)(O)c2nc(-c3ccccc3OC)cs2)cc1 (stereo not given) |  | -6.82%
43 | Cc1c(N/N=C(\C#N)C(=O)c2ccc(Cl)cc2)c(=O)n(-c2ccccc2)n1C | 20.6 µM (active) | 
44 | Cc1ccc(C(=O)CSc2nc(-c3ccccc3)ccc2C#N)cc1 | 18.4 µM (active) | 
45 | CC(=O)n1cc(/C=N/NC(=O)c2sc(C)nc2C)c2ccccc21 |  | -0.408%
46 | COc1ccc2oc(=O)c(-c3nc4ccccc4o3)cc2c1 | 20.6 µM (active) | 
47 | COc1cc(N2CCCC2)c(OC)cc1/C=C(/C#N)c1ccc(Br)cc1 | 8.2 µM (active) | 
48 | Nc1c(C(=O)C2CC2)sc2nc(-c3cccs3)cc(C(F)(F)F)c12 | 2.31 µM (active) | 
49 | O=C(Nc1nc2c(F)cccc2s1)c1ccc([N+](=O)[O-])o1 |  | -7.65% [at 46.1 µM]
50 | COc1ccc(NC(=O)C2(C)Cc3c(-c4cccc(C(N)=O)c4)ccnc3O2)cn1 (stereo not given) |  | -3.43%
